Inconclusive results are not listed. Active and inactive are the calls of the source. Unless noted, the call rests on the fitted dose curve; in most records, active means well fitted curve in the direction sought with a large enough effect in the repeat runs; inconclusive means weak or mixed curves; inactive means no such curve, though single readings can be large; an effect the other way counts as inactive or inconclusive.
How the values were obtained:
[1] = qHTS assay to identify small molecule agonists of the hypoxia (HIF-1) signaling pathway - cell viability counter screen (AID 1224844; calls by dose curve; further: nearly all actives have a fitted effect of over 50% in size)
Method in brief: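 In this counter screen, HRE-bla ME-180 cell viability after 17 hrs of compound exposure at 37C was read by CellTiter-Glo luminescence, multiplexed with the beta-lactamase reporter measurement.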

[2] = qHTS assay to identify small molecule agonists of H2AX (AID 1224845; active means well fitted activation curve with a large enough effect in the signal ratio in the repeat runs, not every such curve was filed as active; the % refers to the signal ratio)
Method in brief: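 Wild-type CHO-K1 cells, plated overnight, exposed 3hr at 37C to 15 concentrations (0.76% DMSO final). Lysed, then HTRF anti-pH2AX (S139) cryptate and anti-H2AX-d2 antibodies, 24 hr room temperature; 665/620 nm emission read.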

[3] = qHTS assay to identify small molecule agonists of the hypoxia (HIF-1) signaling pathway (AID 1224846; active means well fitted activation curve with a large enough effect in the signal ratio in the repeat runs, not every such curve was filed as active; the % refers to the signal ratio)
Method in brief: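 ME-180 HRE-bla reporter cells; compounds in DMSO, 17 h at 37C; read-out beta-lactamase via CCF4-AM FRET.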

[4] = qHTS assay to identify small molecule agonists of H2AX - cell viability counter screen (AID 1224847; calls by dose curve; further: top concentration of the series differs between compounds; nearly all actives have a fitted effect of over 30% in size)
Method in brief: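 Counter-screen for viability: CellTiter-Glo ATP luminescence read after 3 h compound treatment (15-point titration, 0.76% DMSO final) of CHO-K1 cells at 37C, with 30 min room-temperature reagent incubation.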

[5] = qHTS assay to identify small molecule antagonists of the estrogen related receptor (ERR) signaling pathway from Tox21 library (AID 1224848); further: nearly all actives have a fitted effect of over 50% in size
Method in brief: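 Compounds dissolved in DMSO are pin-transferred onto ERR reporter cells (2,000 per well) that have settled for 6 h at 37 C. Plates then incubate 18 h at 37 C before ONE-Glo luciferase reagent and a luminescence read 30 min later.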

[6] = qHTS assay to identify small molecule agonists of the estrogen related receptor (ERR) signaling pathway from Tox21 library (AID 1224849; calls by dose curve; further: nearly all actives have a fitted effect of over 15% in size); settings: ERR reporter cell line, ONE-Glo luciferase, 18 h; at 92.4 µM (top of the series) unless noted
Method in brief: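 Luciferase activity in ERR pathway reporter cells served as the agonist readout; exposure lasted 18 h at 37 C, with ONE-Glo detection after 30 min at room temperature.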

[7] = qHTS RealTime-Glo MT Cell Viability Assay in HepG2 cells - 24 hour (AID 1224867); further: nearly all actives have a fitted effect of over 50% in size
Method in brief: (§1)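 Tox21 10K library screened in qHTS format on HepG2 cells carrying RealTime-Glo reagents. Compounds were added after a 5 h preincubation, and the luminescent signal from continuous culture was measured repeatedly during 40 h treatment.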

[8] = qHTS RealTime-Glo MT Cell Viability Assay in HEK293 cells - 32 hour (AID 1224868); further: top concentration of the series differs between compounds; nearly all actives have a fitted effect of over 50% in size
Method in brief: (§2)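 Luminescence generated by NanoLuc from substrate produced by living HEK293 cells served as the viability signal. Each value reflects the reading at its stated time point during continuous 40 h compound exposure at 37 C.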

[9] = A CellTox Green Cytotoxicity Assay to monitor cytotoxicity in HEK293 cells - 0 hour (AID 1224869); further: nearly all actives have a fitted effect of over 50% in size
Method in brief: (§3)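 Real-time, in one plate: 600 HEK293 cells/well with dead-cell DNA dye, pinned compound after 5 h, 37 C incubation over 40 h; viable cells give no appreciable fluorescence.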

[10] = qHTS RealTime-Glo MT Cell Viability Assay in HepG2 cells - 40 hour (AID 1224870); further: nearly all actives have a fitted effect of over 50% in size
Method in brief: (§4)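 HepG2 cells (600/well) mixed with RealTime-Glo MT reagent, settled 5 h at 37 C/5% CO2 before compound addition. Nonlytic NanoLuc luminescence from viable-cell prosubstrate reduction read repeatedly during 40 h treatment at 37 C.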

[11] = A CellTox Green Cytotoxicity Assay to monitor cytotoxicity in HEK293 cells - 40 hour (AID 1224871); further: nearly all actives have a fitted effect of over 45% in size
Method in brief: as §3

[12] = qHTS RealTime-Glo MT Cell Viability Assay in HEK293 cells - 16 hour (AID 1224872)
Method in brief: as §2

[13] = qHTS RealTime-Glo MT Cell Viability Assay in HepG2 cells - 8 hour (AID 1224873); further: nearly all actives have a fitted effect of over 55% in size
Method in brief: as §4

[14] = qHTS RealTime-Glo MT Cell Viability Assay in HEK293 cells - 40 hour (AID 1224874); settings: RealTime-Glo luminescence; max response: active compounds read low; further: nearly all actives have a fitted effect of over 50% in size
Method in brief: (§5)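 Kinetic, non-lysing viability readout. Seed HEK293 (600/well) with reagent, incubate 5 h at 37 C/5% CO2, pin 23 nL compound in DMSO, incubate at 37 C, read luminescence at 0, 8, 16, 24, 32, 40 h.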

[15] = A CellTox Green Cytotoxicity Assay to monitor cytotoxicity in HEK293 cells - 24 hour (AID 1224875); further: nearly all actives have a fitted effect of over 45% in size
Method in brief: as §3

[16] = qHTS RealTime-Glo MT Cell Viability Assay in HepG2 cells - 32 hour (AID 1224877); further: nearly all actives have a fitted effect of over 55% in size
Method in brief: as §1

[17] = A CellTox Green Cytotoxicity Assay to monitor cytotoxicity in HepG2 cells - 24 hour (AID 1224878); further: nearly all actives have a fitted effect of over 45% in size
Method in brief: (§6)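 Cytotoxicity was tracked as dead-cell DNA fluorescence in HepG2 cells treated with test compounds at 37 C; each time-point value comes from one kinetic series spanning 0, 8, 16, 24, 32 and 40 h.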

[18] = A CellTox Green Cytotoxicity Assay to monitor cytotoxicity in HepG2 cells - 40 hour (AID 1224879); further: nearly all actives have a fitted effect of over 40% in size
Method in brief: as §6

[19] = qHTS RealTime-Glo MT Cell Viability Assay in HEK293 cells - 0 hour (AID 1224880); further: top concentration of the series differs between compounds; nearly all actives have a fitted effect of over 45% in size
Method in brief: as §5

[20] = A CellTox Green Cytotoxicity Assay to monitor cytotoxicity in HepG2 cells - 16 hour (AID 1224876); further: nearly all actives have a fitted effect of over 45% in size
Method in brief: as §6
On the % scale 0 is the no-effect control and ±100 the full control effect.

CCCCCON=O
inactive: Potency [1] | Potency [2] | Potency [3] | Potency [4] | Potency [5] | activity change, positive = activation [6] -5.1% | Potency [7] | Potency [8] | Potency [9] | Potency [10] | Potency [11] | Potency [12] | Potency [13] | max response [14] 1.89% | Potency [15] | Potency [16] | Potency [17] | Potency [18] | Potency [19]

CCN(CC)Cc1nccn1-c1ccc([N+](=O)[O-])cc1C(=O)c1ccccc1Cl
inactive: Potency [1] | Potency [2] | Potency [3] | Potency [4] | activity change, positive = activation [6] -10.7% [at 42.5 µM] | Potency [7] | Potency [8] | Potency [9] | Potency [10] | Potency [11] | Potency [12] | Potency [13] | Potency [15] | Potency [20] | Potency [16] | Potency [17] | Potency [18] | Potency [19]

N#CSCc1ccccc1
inactive: Potency [1] | Potency [2] | Potency [3] | Potency [4] | Potency [7] | Potency [8] | Potency [9] | Potency [10] | Potency [11] | Potency [12] | Potency [13] | max response [14] -24.3% | Potency [15] | Potency [20] | Potency [16] | Potency [17] | Potency [18] | Potency [19]

[Cl-].[Cl-].[Cl-].[Yb+3]
inactive: Potency [1] | Potency [2] | Potency [3] | Potency [4] | Potency [7] | Potency [8] | Potency [9] | Potency [10] | Potency [11] | Potency [12] | Potency [13] | max response [14] 28.3% | Potency [15] | Potency [20] | Potency [16] | Potency [17] | Potency [18]

BrCCCBr
inactive: Potency [1] | Potency [2] | Potency [3] | Potency [4] | Potency [7] | Potency [8] | Potency [9] | Potency [10] | Potency [11] | Potency [12] | Potency [13] | max response [14] 6.85% | Potency [15] | Potency [20] | Potency [16] | Potency [17] | Potency [18]

CCCCn1cc[n+](C)c1 (tested in a mixture with another compound)
inactive: Potency [1] | Potency [2] | Potency [3] | Potency [4] | Potency [7] | Potency [8] | Potency [9] | Potency [10] | Potency [11] | Potency [12] | Potency [13] | max response [14] 0.0469% | Potency [15] | Potency [20] | Potency [16] | Potency [17] | Potency [18] | Potency [19]

O=c1[nH]c2cc(Cl)ccc2n1C1CCNCC1
inactive: Potency [1] | Potency [2] | Potency [3] | Potency [4] | Potency [5] | activity change, positive = activation [6] 0.0547% [at 42.5 µM] | Potency [7] | Potency [8] | Potency [9] | Potency [10] | Potency [11] | Potency [12] | Potency [13] | max response [14] 4.84% | Potency [15] | Potency [20] | Potency [16] | Potency [17] | Potency [18] | Potency [19]

CSC(C)(C)/C=N/O
inactive: Potency [1] | Potency [2] | Potency [3] | Potency [4] | Potency [7] | Potency [8] | Potency [9] | Potency [10] | Potency [11] | Potency [12] | Potency [13] | max response [14] 2.63% | Potency [15] | Potency [20] | Potency [16] | Potency [17] | Potency [18]

CNC(=O)O/N=C(\C)C(C)S(C)(=O)=O (stereo unspecified)
inactive: Potency [1] | Potency [2] | Potency [3] | Potency [4] | Potency [5] | Potency [7] | Potency [8] | Potency [9] | Potency [10] | Potency [11] | Potency [12] | Potency [13] | Potency [15] | Potency [20] | Potency [16] | Potency [19]

CNN
inactive: Potency [1] | Potency [2] | Potency [3] | Potency [4] | Potency [7] | Potency [8] | Potency [9] | Potency [10] | Potency [11] | Potency [12] | Potency [13] | max response [14] 9.14% | Potency [15] | Potency [20] | Potency [16] | Potency [17] | Potency [18] | Potency [19]

Clc1cc(Cl)c(-c2cc(Cl)c(Cl)cc2Cl)cc1Cl
inactive: Potency [1] | Potency [2] | Potency [3] | Potency [4] | Potency [7] | Potency [8] | Potency [9] | Potency [10] | Potency [11] | Potency [12] | Potency [13] | max response [14] 1.25% | Potency [15] | Potency [20] | Potency [16] | Potency [17] | Potency [18] | Potency [19]

[O]=[Cr][O][Cr]=[O]
inactive: Potency [1] | Potency [2] | Potency [3] | Potency [4] | Potency [7] | Potency [8] | Potency [9] | Potency [10] | Potency [11] | Potency [12] | Potency [13] | max response [14] 17.9% | Potency [15] | Potency [20] | Potency [16] | Potency [17] | Potency [18] | Potency [19]

CCn1cc[n+](C)c1 (tested in a mixture with another compound)
inactive: Potency [1] | Potency [2] | Potency [3] | Potency [4] | Potency [7] | Potency [8] | Potency [9] | Potency [10] | Potency [11] | Potency [12] | Potency [13] | max response [14] -0.353% | Potency [15] | Potency [20] | Potency [16] | Potency [18] | Potency [19]

O=P(Cl)(Cl)Cl
inactive: Potency [1] | Potency [2] | Potency [3] | Potency [4] | Potency [7] | Potency [8] | Potency [9] | Potency [10] | Potency [11] | Potency [12] | Potency [13] | max response [14] 0.904% | Potency [15] | Potency [20] | Potency [16] | Potency [17] | Potency [18] | Potency [19]

CCN(CC)CCc1c[nH]c2ccccc12
inactive: Potency [1] | Potency [2] | Potency [3] | Potency [4] | Potency [7] | Potency [8] | Potency [9] | Potency [10] | Potency [11] | Potency [12] | Potency [13] | Potency [15] | Potency [20] | Potency [16] | Potency [17] | Potency [18] | Potency [19]

Reference: PubChem BioAssay (Tox21)
